From PubChem BioAssay (EPA / NIEHS)
Inconclusive results are not listed. Calls of active or inactive are those of the source. Rule for the calls, unless noted: active = hit-call score of the fitted dose curve at least 0.9, where 1 is the maximum; inconclusive = response in the unintended direction; inactive = score below 0.9.

What was measured:
[1] = read-out: sulfotransferase (SULT2A), SULT2A1 (gene 6822); experiment: CLD_SULT2A_24hr: CellzDirect (CLD) Gene Expression Assay for sulfotransferase (SULT2A) at 24 hours (AID 2283694)
Procedure, shortened: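 mRNA is measured by qNPA: probe hybridisation, S1 nuclease digestion, chemiluminescence, in lysates from human primary hepatocytes harvested 24 h after daily dosing. Vehicle was 0.2% DMSO. Phase-contrast microscopy flagged cytotoxicity (yes/no).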

[2] = read-out: Cytochrome P450 2B6 (Homo sapiens) (UniProt P20813); experiment: CLD_CYP2B6_48hr: CellzDirect (CLD) Gene Expression Assay for xenobiotic metabolism (CYP2B6) at 48 hours (AID 2283699);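 note: actives raise transcript level above DMSO so potency reflects induction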
Procedure, shortened: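 CYP2B6 transcript induction, read by quantitative nuclease protection (S1 digestion, chemiluminescent detection) 48 h after dosing, is fitted upward against 0.2% DMSO. Cultured human liver primary cells, two donor preparations, received fresh chemical daily over multiple concentrations.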

[3] = read-out: Broad substrate specificity ATP-binding cassette transporter ABCG2 (Homo sapiens) (UniProt Q9UNQ0); experiment: CLD_ABCG2_48hr: CellzDirect (CLD) Gene Expression Assay for ABC Transporter (ABCG2) at 48 hours (AID 2283704);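 for AC50: potency for induction of ABCG2 mRNA above the DMSO baseline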
Procedure, shortened: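 ABCG2 transcript measured at 48 h by quantitative nuclease protection (chemiluminescent) and fitted for increase relative to 0.2% DMSO. Hepatocyte cultures from separate donors got fresh compound daily over two days; morphology annotated cytotoxicity.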

[4] = STM_H9_OrnithineISnorm_perc: Stemina devTOX quickPredict H9 human embryonic stem cell (hESC)-based Assay for Ornithine (ORN) Metabolite Biomarker, Normalized (AID 2283712; active = hit-call score of the fitted dose curve at least 0.9, where 1 is the maximum; inactive = score below 0.9;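 note: ornithine released into spent medium during last day measured by mass spectrometry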)
Procedure, shortened: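 Metabolite endpoint from spent media of pluripotent H9 cells treated 72 h with daily re-feeding; ornithine measured by UPLC-HRMS against its 13C spike-in and referenced to the median 0.1% DMSO vehicle response.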

[5] = STM_H9_CystineISnorm_perc: Stemina devTOX quickPredict H9 human embryonic stem cell (hESC)-based Assay for Cystine (CYSS) Metabolite Biomarker, Normalized (AID 2283713; active = hit-call score of the fitted dose curve at least 0.9, where 1 is the maximum; inactive = score below 0.9)
Procedure, shortened: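 Normalized cystine level in conditioned medium from the final 24h of a 72h treatment of pluripotent H9 cells (daily media and compound renewal). Quantified by UPLC-HRMS with C13-labeled internal standard; scaled to median of 0.1% DMSO vehicle wells.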

[6] = STM_H9_OrnCyssISnorm_ratio: Stemina devTOX quickPredict H9 human embryonic stem cell (hESC)-based Assay for Ornithine (ORN):Cystine (CYSS) Ratio (AID 2283714)
Procedure, shortened: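 UPLC-HRMS of spent media: ORN/CYSS ratio of internal-standard-normalized percentages, DMSO (0.1%) baseline. Pluripotent H9 hESCs, 72h exposure, daily re-dosing with fresh media; last 24h media collected.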

[7] = CEETOX_H295R_MTT_cell_viability: Viability Assessment in the CeeTox HT-H295R MTT Assay (AID 2283718; active = hit-call score of the fitted dose curve at least 0.9, where 1 is the maximum; inactive = score below 0.9)
Procedure, shortened: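 Human H295R adrenal cells, prestimulated 48 h with 10 uM forskolin, were exposed 48 h to chemicals in 0.1% DMSO. Viability was measured in the same wells by MTT (0.5 mg/ml, 4 h, 37 C), absorbance 570/650 nm, as percent of controls.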

[8] = Tanguay_ZF_120hpf_ActivityScore_legacy: (Legacy) Oregon State University Tanguay Lab 120 Hour Post-fertilization zebrafish Assay Score for Activity (AID 2283742);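 for AC50: dechorionated Tropical 5D wild-type zebrafish embryos held singly per well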
Procedure, shortened: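 Dechorionated 5D embryos, one per well, static exposure 6–120 hpf, 28C, sealed and dark; final DMSO 0.64% (vol/vol). Brightfield binary scoring of mortality plus 18 endpoints; gain-of-signal fit versus DMSO baseline.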

[9] = read-out: xenobiotic metabolism (CYP1A2), CYP1A2 (gene 1544); experiment: CLD_CYP1A2_48hr: CellzDirect (CLD) Gene Expression Assay for xenobiotic metabolism (CYP1A2) at 48 hours (AID 2283703)
Procedure, shortened: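 Cytotoxicity was flagged yes/no from morphology, while CYP1A2 transcript induction was detected by qNPA chemiluminescence after a 48-hour exposure. Human primary hepatocyte cultures from separate donors received fresh dosing solutions daily over two days, with 0.2% DMSO as vehicle and baseline.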

[10] = read-out: sulfotransferase (SULT2A), SULT2A1 (gene 6822); experiment: CLD_SULT2A_48hr: CellzDirect (CLD) Gene Expression Assay for sulfotransferase (SULT2A) at 48 hours (AID 2283710);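 note: hits raise SULT2A1 transcript above the 0.2% DMSO vehicle baseline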
Procedure, shortened: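 SULT2A1 transcript measured by qNPA chemiluminescence in human primary hepatocyte cultures after 48 h, with fresh dosing solutions on two consecutive days; gain-of-signal fitting against 0.2% DMSO vehicle; cytotoxicity annotated from phase-contrast morphology.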

[11] = read-out: xenobiotic metabolism (CYP1A1), CYP1A1 (gene 1543); experiment: CLD_CYP1A1_48hr: CellzDirect (CLD) Gene Expression Assay for xenobiotic metabolism (CYP1A1) at 48 hours (AID 2283705)
Procedure, shortened: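 CYP1A1 transcript measured by quantitative nuclease protection (chemiluminescent) 48 h after two daily treatments of human hepatocyte cultures, versus 0.2% DMSO. Morphology-based cytotoxicity flags accompany data; two donor preparations used.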

[12] = read-out: alkyl and aryl transferase (GSTA2), GSTA2 (gene 2939); experiment: CLD_GSTA2_48hr: CellzDirect (CLD) Gene Expression Assay for alkyl and aryl transferase (GSTA2) at 48 hours (AID 2283708);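 note: active means mRNA induction above DMSO vehicle baseline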
Procedure, shortened: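 GSTA2 mRNA quantified by qNPA chemiluminescence in human primary hepatocyte lysates after 48 h of daily fresh chemical dosing. Increases fitted against 0.2% DMSO vehicle baseline; cytotoxicity from morphology annotated yes/no.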

[13] = read-out: glucuronosyltransferase (UGT1A1), UGT1A1 (gene 54658); experiment: CLD_UGT1A1_48hr: CellzDirect (CLD) Gene Expression Assay for glucuronosyltransferase (UGT1A1) at 48 hours (AID 2283709);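 note: actives increase expression relative to DMSO so potency refers to induction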
Procedure, shortened: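 Quantitative nuclease protection assay (chemiluminescent) for UGT1A1 mRNA at 48 h in human hepatocyte cultures from two donors, redosed daily with fresh solutions. Induction fitted relative to 0.2% DMSO; phase-contrast morphology annotated cytotoxicity.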

[14] = read-out: organic anion transporter (SLCO1B1), SLCO1B1 (gene 10599); experiment: CLD_SLCO1B1_48hr: CellzDirect (CLD) Gene Expression Assay for organic anion transporter (SLCO1B1) at 48 hours (AID 2283707)
Procedure, shortened: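 SLCO1B1 transcript quantified by qNPA with chemiluminescent readout after 48 h of once-daily chemical exposure. Cultured human primary hepatocytes came from two donors, with 0.2% DMSO vehicle; positive-direction fitting against DMSO, cytotoxicity flagged by morphology.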

[15] = read-out: glucuronosyltransferase (UGT1A1), UGT1A1 (gene 54658); experiment: CLD_UGT1A1_24hr: CellzDirect (CLD) Gene Expression Assay for glucuronosyltransferase (UGT1A1) at 24 hours (AID 2283696)
Procedure, shortened: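 UGT1A1 transcript induction was measured by quantitative nuclease protection assay (chemiluminescence) in human hepatocyte cultures 24 h after daily fresh dosing, with 0.2% DMSO as vehicle and baseline.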

Measured: AC50

Sequence of Broad substrate specificity ATP-binding cassette transporter ABCG2 (Homo sapiens) (Q9UNQ0 whole entry, looked up): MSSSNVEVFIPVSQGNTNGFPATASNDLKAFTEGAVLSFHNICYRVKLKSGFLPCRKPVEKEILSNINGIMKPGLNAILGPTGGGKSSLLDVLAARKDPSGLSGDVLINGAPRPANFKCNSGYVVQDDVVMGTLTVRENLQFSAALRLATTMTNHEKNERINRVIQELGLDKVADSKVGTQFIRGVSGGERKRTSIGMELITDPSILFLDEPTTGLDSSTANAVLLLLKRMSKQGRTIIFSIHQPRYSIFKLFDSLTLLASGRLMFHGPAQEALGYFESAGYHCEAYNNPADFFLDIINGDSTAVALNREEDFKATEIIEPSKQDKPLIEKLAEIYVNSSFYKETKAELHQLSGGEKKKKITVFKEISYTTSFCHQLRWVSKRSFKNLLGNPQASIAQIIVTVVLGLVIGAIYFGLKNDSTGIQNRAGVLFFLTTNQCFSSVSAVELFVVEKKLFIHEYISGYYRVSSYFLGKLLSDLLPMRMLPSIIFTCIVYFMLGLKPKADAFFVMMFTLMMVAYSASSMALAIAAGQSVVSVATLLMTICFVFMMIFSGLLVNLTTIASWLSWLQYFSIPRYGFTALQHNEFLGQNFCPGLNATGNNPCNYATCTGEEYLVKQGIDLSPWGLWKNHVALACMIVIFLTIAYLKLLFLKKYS

COc1ccc(C(=CC(=O)N2CCOCC2)c2ccc(Cl)cc2)cc1OC
active: [2] 3.59 µM | [3] 32 µM | [4] 0.119 µM | [8] 42.9 µM
inactive: [1] | [5] | [6] | [7]

COP(=O)(OC)OC(Br)C(Cl)(Cl)Br (stereo unspecified)
inactive: [2] | [9] | [10] | [8]

CCOP(=S)(OCC)SCCSCC
active: [2] 1.68 µM | [9] 7.27 µM | [11] 20 µM | [13] 4.17 µM | [4] 72.2 µM | [5] 31.1 µM | [6] 34.3 µM
inactive: [1] | [12] | [8]

COP(=O)(OC)C(O)C(Cl)(Cl)Cl (stereo unspecified)
inactive: [3] | [8]

CCCCSP(=O)(SCCCC)SCCCC
inactive: [1] | [14] | [8]
active: [2] 4.3 µM | [9] 3.04 µM | [3] 33.5 µM | [10] 33.4 µM

CNC(=O)ON=C(C)SC
inactive: [15] | [9] | [11] | [12] | [7] | [8]

O=C(O)c1cc(Oc2ccc(C(F)(F)F)cc2Cl)ccc1[N+](=O)[O-]
inactive: [1] | [2] | [14] | [13] | [7] | [8]

CCOP(=O)(NC(C)C)Oc1ccc(SC)c(C)c1 (stereo unspecified)
inactive: [1] | [11] | [7]
active: [2] 10.7 µM | [9] 5.87 µM | [8] 33.3 µM

CC(C)=CC1C(C(=O)OCN2C(=O)C3=C(CCCC3)C2=O)C1(C)C (stereo unspecified)
active: [2] 6.64 µM
inactive: [1] | [3] | [13] | [8]

C#CC(C)(C)NC(=O)c1cc(Cl)cc(Cl)c1
active: [2] 3.69 µM | [9] 0.348 µM
inactive: [1] | [7] | [8]

CCOP(=O)(SC(C)CC)N1CCSC1=O (stereo unspecified)
inactive: [1] | [3] | [14] | [10] | [8]
active: [2] 2.05 µM | [9] 4.51 µM
